{"source": "PubChem BioAssay (NCI)", "note": "This is part of a sample that, as a whole, favours compounds with a hit. Of some 83,000 tested, about 20% had one in any assay.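 For each line, cells grew in 96-well plates with the test compound present at a single concentration for 48 hours.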 Values without a mark were called inactive. The source made the active and inactive calls. Rule for the calls: active = growth percent below 10; inactive = the rest."}
{"tested_on": "HL-60(TB) leukemia", "assay": "NCI-60 one-dose screen, 48 h (100 = growth as untreated, 0 = no growth, -100 = all killed)", "conditions": "10 µM unless noted"}
{"smiles": "O=NN(C(=O)NC1CCC(C(=O)O)CC1)C1CCC(C(=O)O)CC1", "note": "(centres undefined)", "growth": "112%"}
{"smiles": "Cc1ccc(-n2c3c(c(-c4ccccc4)c2-c2ccccc2)C2=NCCN2C=N3)cc1", "growth": "98.5%"}
{"smiles": "COc1ccc2[nH]c(=O)c(/C=N/Nc3nc(-c4ccccc4)cs3)c(O)c2c1", "growth": "83.9%"}
{"smiles": "COCCn1cc(-c2nc(-c3c[nH]c4ncccc34)cs2)c2ccccc21", "growth": "76.9%"}
{"smiles": "O=C(/C=C/C12c3ccccc3C(c3ccccc31)C1C(=O)NC(=O)C12)c1cccs1", "note": "(centres undefined)", "growth": "6.95% (active)"}
{"smiles": "Oc1[nH]c2ccc(Cl)cc2c1/C=c1/ccc2c(c1)N=C(c1cc(F)cc(F)c1)N=2", "growth": "70.1%"}
{"smiles": "COc1cccc(/C=C2\\COc3ccc(-c4ccccc4)cc3C2=O)c1", "growth": "-47% (active)"}
{"smiles": "NS(=O)(=O)N(c1cc(C(F)(F)F)cc(C(F)(F)F)c1)C1CCN(Cc2ccc(F)cc2)CC1", "growth": "26.3%"}
{"smiles": "O=C(Nc1ccc(Cl)cc1F)c1cc(Br)ccc1O", "growth": "-39.8% (active)"}
{"smiles": "CCN1C(=O)N(CC)C2C1NN=c1s/c(=C3\\C(=O)N(CC(C)C)c4ccccc43)c(=O)n12", "note": "(centres undefined)", "growth": "-43.8% (active)"}
{"smiles": "CCN1C(=O)N(CC)C2C1NC(=O)N2/N=C/C=C/c1ccccc1", "note": "(centres undefined)", "growth": "0.782% (active)"}
{"smiles": "CCC(=O)Oc1ccc2c(c1)CC[C@@H]1[C@@H]2CC[C@]2(C)C[C@H](OC(=O)CC)C[C@@H]12", "growth": "30.8%"}
{"smiles": "Nc1nc(SN=Nc2ccc(S(N)(=O)=O)cc2)c2[nH]cnc2n1", "growth": "-16% (active)"}
{"smiles": "COc1ccc(C(=O)CSc2nc(-c3cc(OC)ccc3OC)cc(-c3ccc(OC)cc3)c2C#N)cc1", "growth": "98.3%"}
{"smiles": "Cc1cc(Cl)c2ccc(N(C)C)cc2n1", "growth": "93.6%"}
{"smiles": "CCCCNC(=O)c1ccc2c(c1)nc(-c1ccccc1)n2C1CCCCC1", "growth": "115%"}
{"smiles": "N/C(=N\\OC(=O)c1ccccc1)C(C(=O)NOC(=O)c1ccccc1)C1CCCCC1", "note": "(centres undefined)", "growth": "1.73% (active)"}
{"smiles": "CCCCC#Cc1c(I)n(C2OC(CO[Si](C)(C)C(C)(C)C)C3OC(C)(C)OC32)c(=O)n(C(=O)c2ccccc2)c1=O", "note": "(centres undefined)", "growth": "20.4%"}
{"smiles": "O=C1CNc2cc(Cl)ccc2N1", "growth": "99.7%"}
{"smiles": "NS(=O)(=O)c1ccc(Cn2c(SCC(=O)N/N=C/c3ccccc3O)nc3ccccc3c2=O)cc1", "growth": "40.9%"}
{"smiles": "CN1CCN(Cc2ccc(NC(=O)c3cncc(C#Cc4cnc(N)c5ccc(F)cc45)c3)cc2C(F)(F)F)CC1", "growth": "-27% (active)"}
{"smiles": "CCN(CC)CC(=O)Nc1c(C)cccc1C", "growth": "107%"}
{"smiles": "Cc1nc2ccccc2c(/C=C/c2ccccc2)c1C(=O)/C=C/c1ccc(Cl)cc1", "growth": "1.63% (active)"}
{"smiles": "CCC[S@@](=O)c1ccc2nc(NC(=O)OC)[nH]c2c1", "growth": "56.6%"}
{"smiles": "Cc1nn(-c2ccccc2)c2nc3nc4c(c(N)c3c(-c3ccc(Cl)cc3)c12)CCC4", "growth": "102%"}
{"smiles": "COc1cccc(-c2nc3sccn3c2-c2ccnc(NCCNS(=O)(=O)c3cccc(Cl)c3)c2)c1", "growth": "15.6%"}
{"smiles": "CCN(CC)CCCNC(=O)c1ccc(N)cc1", "growth": "76.5%"}
{"smiles": "CC/C=C\\CCC/C=C1/C(=O)C=C[C@@H]1C/C=C\\CCCC(=O)O", "growth": "10.9%"}
{"smiles": "O=C(Nc1ccc(-n2cc(-c3ccncc3)c(-c3ccc(O)c(Cl)c3)n2)cc1)c1cc(Cl)cc(Cl)c1", "growth": "28.1%"}
{"smiles": "CN(CSc1ccc(Cl)cc1)c1ccc(CSc2ccc(Cl)cc2)cc1", "growth": "-16.2% (active)"}
{"smiles": "COc1cc2c(cc1OCCCN1CCN(CCCOc3cc4c(cc3OC)C(=O)N3CCC[C@H]3C=N4)CC1)C=CC(C)(C)O2", "growth": "10.2%"}
{"smiles": "C#CCNc1nc(NCCNC(=O)CCl)nc(N(C)CCCCc2ccccc2)n1", "growth": "107%"}
{"smiles": "CCOC(=O)N1C/C(=C/c2ccc(Cl)cc2)C(=O)/C(=C/c2ccc(Cl)cc2)C1", "growth": "61.5%"}
{"smiles": "N=C(N)c1ccc(-c2ccc(-c3ccccc3)o2)cc1", "growth": "-62% (active)"}
{"smiles": "Cc1c(N(C)CS(=O)(=O)O)c(=O)n(-c2ccccc2)n1C", "growth": "96%"}
{"smiles": "O=C(N/N=C/c1c(Cl)cccc1Cl)c1ccccc1Nc1cccc(C(F)(F)F)c1", "growth": "95.3%"}
{"smiles": "Cn1cc(-c2csc(-c3cn(C)c4ncccc34)n2)c2cc(Br)cnc21", "growth": "83.1%"}
{"smiles": "CCOC(=O)c1c(-c2ccc(Cl)cc2)c(C#N)c2c(C#N)c(N)nn2c1N", "growth": "43.4%"}
{"smiles": "C=C1C(=O)O[C@H]2[C@H]1CC/C(COC(=O)c1cc3ccccc3o1)=C\\CC[C@@]1(C)O[C@@H]21", "growth": "-2.94% (active)"}
